The nature of experiment [1]: compounds altering Cy5-DNA-NS3h complex signal – biochemical, LOPAC1280, artefact control for HCV NS3 helicase inhibitor project (AID 687037). The settings on record: Cy5-DNA-NS3h complex fluorescence interference counterscreen.
A short description of experiment [2]: viability loss in pontine glioma line – cell-based, SU-DIPG-XVII, MIPE5.0, CellTiter-Glo, qHTS, dose response (AID 1347060; cut-off not given, nearly all actives have AC50 up to about 26 µM;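 further: cells exposed to compound for 48 hours before viability readout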). The settings on record: CellTiter-Glo ATP luminescence. On the technique in general: In ATP-based viability assays light output follows the ATP content of the culture.
Experiment [3] can be described thus: viability loss in pontine glioma line – cell-based, SU-DIPG-XIII, MIPE5.0, CellTiter-Glo, qHTS, dose response (AID 1347064; cut-off not given, nearly all actives have AC50 up to about 23 µM;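 on AC50: cells exposed to compound for 48 hours before the viability read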). Particulars: CellTiter-Glo ATP luminescence.
Experiment [4] can be described thus: viability loss in pontine glioma line – cell-based, SU-DIPG-XXV, MIPE5.0, CellTiter-Glo, qHTS, dose response (AID 1347065; cut-off not given, nearly all actives have AC50 up to about 26 µM;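 further: cells exposed to compound for 48 hours before ATP readout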). The settings on record: CellTiter-Glo ATP luminescence.
The nature of experiment [5]: growth inhibition of DIPG cells – cell-based, MIPE4.0 library, CellTiter-Glo luminescence, qHTS (AID 1347066; cut-off not given, nearly all actives have AC50 up to about 30 µM;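 further: cells exposed to compound for 48 hours before readout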). Particulars: SU-DIPG-VI viability, CellTiter-Glo ATP luminescence.
The nature of experiment [6]: growth inhibition of DIPG cells – cell-based, MIPE5.0 library, qHTS (AID 1347068; cut-off not given, nearly all actives have IC50 up to about 30 µM;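 on IC50: cells exposed to compound for 48 hours before viability readout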). Particulars: SU-DIPG-XXV viability.
Experiment [7] is described as follows: blockers of cellular phospholipid synthesis – cell-based, LOPAC library, screen 4, primary screen (AID 1347384). The settings on record: animal cells, phospholipid biosynthesis inhibition screen; at 10 µM.
A short description of experiment [8]: growth inhibition, single agent or in combination, cell-based, chromothripsis tumors, cisplatin or BGB combos (AID 1671449; in the data active means inhibition above about 80%;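 further: cells exposed for 96 hours; 0% = vehicle DMSO and 100% = killing by high DMSO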). The settings on record: LFS_MB_P medulloblastoma cells.
Experiment [9] is described as follows: growth inhibition, single agent and combos, cell-based, chromothripsis tumors, cisplatin or BGB combos (AID 1671450; in the data active means inhibition above about 80%;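 further: cells exposed to compound for four days; 0% = vehicle DMSO and 100% = cell killing by high DMSO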). Particulars: HDN33 neuroblastoma cells, stronger effect = higher value.
Experiment [10] is described as follows: growth inhibition, single agents and combos, ICB984, cell-based, cisplatin or BGB combos, synergistic combos for chromothripsis tumors (AID 1671451).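 Further: cells exposed for 96 hours before readout; 0% = vehicle DMSO and 100% = killing by high DMSO.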 The settings on record: ICB984 medulloblastoma cells, drug combinations, stronger effect = higher value.
The nature of experiment [11]: growth inhibition, single agents and combos, HTB85, cell-based, BGB or cisplatin IC20 combos, synergistic combos for chromothripsis tumors (AID 1671453; in the data active means inhibition above about 80%;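 further: cells exposed for 96 hours before readout; 0% = vehicle DMSO and 100% = high DMSO killing control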). The settings on record: HTB85 osteosarcoma cells, drug combinations, stronger effect = higher value.
Experiment [12] can be described thus: growth inhibition, MDA-MB-436, cell-based, BGB or cisplatin combos, synergistic combos for chromothripsis tumors (AID 1671458).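 Further: cells exposed for 96 hours; 0% = vehicle DMSO and 100% = killing by high DMSO.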 Particulars: MDA-MB-436 breast carcinoma growth inhibition, drug combinations, stronger effect = higher value.
A short description of experiment [13]: BT084 cell growth, single and combined drugs, ICGC_MB145, cisplatin and BGB IC40 combos (AID 1671461; in the data active means inhibition above about 80%;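 further: cells exposed to drugs for 96 hours; 0% = vehicle DMSO and 100% = high DMSO full killing control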). Particulars: BT084 medulloblastoma cells, drug combinations, stronger effect = higher value.
Experiment [14] can be described thus: viability loss in pontine glioma line – cell-based, SU-DIPG-XIII, MIPE4.0, CellTiter-Glo, qHTS, dose response (AID 1347061; cut-off not given, nearly all actives have AC50 up to about 37 µM;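 further: cells exposed to compound for 48 hours before readout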). The settings on record: CellTiter-Glo ATP luminescence.
Experiment [15] can be described thus: viability loss in pontine glioma line – cell-based, JHH-DIPG-1, MIPE4.0, CellTiter-Glo, qHTS, dose response (AID 1347062; cut-off not given, nearly all actives have AC50 up to about 27 µM;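 on AC50: cells exposed to compound for two days before readout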). The settings on record: JHH-DIPG-1 viability, CellTiter-Glo ATP luminescence.
A short description of experiment [16]: viability loss in pontine glioma line – cell-based, SU-DIPG-IV, MIPE4.0, CellTiter-Glo, qHTS, dose response (AID 1347063; cut-off not given, nearly all actives have AC50 up to about 30 µM;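 further: compound exposure lasted 48 hours before the viability readout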). The settings on record: CellTiter-Glo ATP luminescence.
Experiment [17] can be described thus: JHH-DIPG-1 glioma cell viability, MIPE5.0 library, CellTiter-Glo luminescence, qHTS (AID 1347067; cut-off not given, nearly all actives have AC50 up to about 26 µM;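 further: cells exposed to compound for 48 hours before readout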). Particulars: JHH-DIPG-1 glioma viability, CellTiter-Glo ATP luminescence.
For experiment [18], the system named is Aerobactin synthetase IucA (Klebsiella pneumoniae). In words: inhibition of K. pneumoniae IucA enzyme – biochemical, Tocris library, absorbance (AID 1345561).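 Further: 100% = enzyme without compound and 0% = no enzyme.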 Particulars: purified IucA enzyme assay, absorbance (OD) read-out; stronger effect = lower value;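 tested at 8 µM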.
Experiment [19] addresses Mitogen-activated protein kinase 7 (Homo sapiens) (UniProt Q13164). In words: Gal4-ERK5 driven luciferase induction – cell-based, HTS, primary screen (AID 1508626;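 active means luciferase signal above three times the same-plate solvent-only control wells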;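 further: luciferase driven by Gal4-ERK5 fusion binding five Gal4 sites before minimal TATA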). Particulars: HeLa Gal4-ERK5 transactivation, 18 h, at 5 µM, stronger effect = higher value.
Experiment [20] concerns the target ATP-dependent translocase ABCB1 (Homo sapiens) (UniProt P08183). In words: P-glycoprotein substrate transport blockade – cell-based (AID 377; in the data active means fluorescence slope change above about 50%). Particulars: MDR1-expressing cells, fluorescent substrate accumulation slope; stronger effect = higher value; concentration not given here.

The structures appear in SMILES notation. Inconclusive results are not listed. Activity calls are given as the source filed them. Unless noted, how the calls were made is not given here.

Results on 16 compounds are retold here after PubChem BioAssay.

The AC50 is the concentration giving half of the maximal activity seen. A word on the inhibition: it is the relative decrease from the control value, in per cent. One may read the remaining activity as the signal under treatment as a percentage of the control signal. By IC50 is commonly meant the midpoint of a concentration-inhibition curve.

Sequence of ATP-dependent translocase ABCB1 (Homo sapiens) (P08183 whole entry, looked up): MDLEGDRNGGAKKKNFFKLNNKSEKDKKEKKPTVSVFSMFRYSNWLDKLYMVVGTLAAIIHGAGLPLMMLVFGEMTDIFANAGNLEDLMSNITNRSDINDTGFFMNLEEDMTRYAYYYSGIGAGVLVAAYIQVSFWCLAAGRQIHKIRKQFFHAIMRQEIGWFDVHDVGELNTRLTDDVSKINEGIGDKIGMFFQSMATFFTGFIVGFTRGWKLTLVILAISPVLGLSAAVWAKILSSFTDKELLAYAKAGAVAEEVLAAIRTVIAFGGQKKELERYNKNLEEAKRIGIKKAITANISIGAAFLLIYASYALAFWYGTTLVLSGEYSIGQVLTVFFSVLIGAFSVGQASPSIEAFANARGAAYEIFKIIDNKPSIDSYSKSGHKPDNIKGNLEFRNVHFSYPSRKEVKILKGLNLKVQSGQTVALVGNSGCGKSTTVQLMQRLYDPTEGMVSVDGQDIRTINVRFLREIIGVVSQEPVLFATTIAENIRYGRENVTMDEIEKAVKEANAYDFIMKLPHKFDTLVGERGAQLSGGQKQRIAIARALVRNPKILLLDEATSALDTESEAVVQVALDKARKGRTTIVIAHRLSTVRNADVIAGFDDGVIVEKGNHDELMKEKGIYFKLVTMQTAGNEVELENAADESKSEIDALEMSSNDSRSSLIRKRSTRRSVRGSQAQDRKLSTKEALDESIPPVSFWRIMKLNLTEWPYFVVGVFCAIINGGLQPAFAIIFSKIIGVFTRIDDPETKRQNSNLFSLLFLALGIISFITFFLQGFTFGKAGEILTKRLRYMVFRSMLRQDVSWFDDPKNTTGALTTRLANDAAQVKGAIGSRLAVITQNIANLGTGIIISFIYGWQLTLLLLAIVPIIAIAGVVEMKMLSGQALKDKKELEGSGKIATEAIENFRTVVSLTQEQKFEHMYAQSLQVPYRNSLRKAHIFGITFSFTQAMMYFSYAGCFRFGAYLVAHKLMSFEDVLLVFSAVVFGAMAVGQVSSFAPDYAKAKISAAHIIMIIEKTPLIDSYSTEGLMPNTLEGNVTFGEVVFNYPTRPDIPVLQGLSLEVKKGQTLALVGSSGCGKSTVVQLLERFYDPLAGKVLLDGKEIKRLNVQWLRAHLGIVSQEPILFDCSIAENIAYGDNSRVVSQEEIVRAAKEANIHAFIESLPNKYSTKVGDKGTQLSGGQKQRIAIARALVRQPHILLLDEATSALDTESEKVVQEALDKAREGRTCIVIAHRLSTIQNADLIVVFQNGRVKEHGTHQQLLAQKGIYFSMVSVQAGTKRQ
Sequence of Mitogen-activated protein kinase 7 (Homo sapiens) (Q13164 whole entry, looked up, the tested form may be a part): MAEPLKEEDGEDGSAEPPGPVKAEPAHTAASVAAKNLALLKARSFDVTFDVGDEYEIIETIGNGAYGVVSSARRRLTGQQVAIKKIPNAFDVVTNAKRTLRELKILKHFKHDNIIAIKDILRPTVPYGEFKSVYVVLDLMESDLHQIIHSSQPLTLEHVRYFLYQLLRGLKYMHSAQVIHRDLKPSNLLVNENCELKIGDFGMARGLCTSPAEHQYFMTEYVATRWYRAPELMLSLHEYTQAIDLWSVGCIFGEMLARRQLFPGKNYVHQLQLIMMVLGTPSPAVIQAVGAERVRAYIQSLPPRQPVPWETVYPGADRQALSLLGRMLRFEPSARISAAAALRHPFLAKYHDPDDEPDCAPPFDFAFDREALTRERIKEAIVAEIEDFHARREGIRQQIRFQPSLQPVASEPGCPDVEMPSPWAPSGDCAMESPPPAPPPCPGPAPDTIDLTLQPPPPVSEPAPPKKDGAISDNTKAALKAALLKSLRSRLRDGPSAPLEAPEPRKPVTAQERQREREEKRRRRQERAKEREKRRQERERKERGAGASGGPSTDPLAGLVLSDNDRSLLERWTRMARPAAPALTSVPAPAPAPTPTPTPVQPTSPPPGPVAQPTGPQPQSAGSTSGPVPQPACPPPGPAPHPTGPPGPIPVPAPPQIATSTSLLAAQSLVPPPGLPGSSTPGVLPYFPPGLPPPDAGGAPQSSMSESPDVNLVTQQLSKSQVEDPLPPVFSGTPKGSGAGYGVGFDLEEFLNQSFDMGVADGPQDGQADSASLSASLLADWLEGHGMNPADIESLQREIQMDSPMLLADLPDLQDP

On to `Cn1c(CCCC(=O)O)nc2cc(N(CCCl)CCCl)ccc21`, for which, in experiment [1], the fluorescence ratio (interference) was 1 (inactive). For the same compound, in [2], the AC50 was 20900 nM (active). Further, the call in [3], in experiment [4], in experiment [5], in experiment [6] and in experiment [7] was inactive. In addition, the inhibition was -19.5% (inactive) in experiment [8] (at 0.5 µM, stronger effect = higher value); -18.2% in experiment [8] (measured here: combination with BGB IC20, at 0.005 µM); -30.6% in [8] (measured here: combination with BGB IC40, at 0.005 µM); -11.9% in [8] (measured here: combination with BGB IC40, at 0.05 µM); -29.9% in experiment [8] (measured here: combination with cisplatin, at 0.5 µM, stronger effect = higher value); -14.2% in [8] (measured here: combination with cisplatin, at 5 µM, stronger effect = higher value). The inhibition in experiment [9] (BGB combo, at 5 µM) was -27.8%; in experiment [9] (at 0.5 µM) it was -43.6% (inactive); in [9] (cisplatin combo, at 5 µM), -18.8%; in experiment [9] (measured here: with BGB IC20 combination, at 0.5 µM), -46.1%; in experiment [9] (measured here: with cisplatin IC20 combination, at 0.5 µM), -39.8%; in experiment [9] (single agent, at 5 µM) it was -57.4%. Besides, the inhibition in [10] (BGB IC20 combo, at 0.005 µM) was 6.09%; in experiment [10] (BGB IC40 combo, at 0.005 µM), -55.7%; in experiment [10] (BGB IC40 combo, at 0.05 µM) it was -19.6%; in [10] (at 0.5 µM), -15.5% (inactive); in [10] (cisplatin combo, at 0.05 µM) it was -19.6%; in [10] (cisplatin combo, at 0.5 µM) it was -24.4%. Moreover, the inhibition was -46.7% in experiment [10] (cisplatin combo, at 5 µM); -9.28% in experiment [10] (measured here: 5 uM single agent, at 5 µM); -34.4% (inactive) in experiment [11] (at 0.5 µM); -54.6% in experiment [11] (measured here: with BGB IC20, at 0.5 µM); -12.9% in experiment [11] (measured here: with BGB IC20, at 5 µM); -48.5% in experiment [11] (measured here: with cisplatin IC20, at 0.5 µM). In addition, the inhibition in [11] (measured here: with cisplatin IC20, at 5 µM) is -38%; in experiment [11] (single agent, at 5 µM), -20%; in experiment [12] (at 0.5 µM), -25.9% (inactive); in experiment [12] (measured here: BGB combination, at 0.5 µM), -33%; in [12] (measured here: BGB combination, at 5 µM) it was -23.4%; in experiment [12] (measured here: cisplatin combination, at 0.5 µM), -31%. Besides, the inhibition in experiment [12] (measured here: cisplatin combination, at 5 µM) is -8.45%; in experiment [13] (at 0.5 µM), -12.4% (inactive); in experiment [13] (cisplatin combination, at 0.5 µM) it was -15.3%; in [13] (cisplatin combination, at 5 µM), -29.8%; in experiment [13] (measured here: BGB IC40 combination 0.05 uM, at 0.05 µM), -6.48%; in experiment [13] (single agent, at 5 µM), -11.8%.

On to `COc1ccc(C(=O)c2c(C)n(CCN3CCOCC3)c3ccccc23)cc1`, for which the compound was called inactive in experiment [14], in experiment [15], in [16] and in [5]. Moreover, the AC50 in experiment [17] was 16600 nM (active).

Take `Cc1ccc(S(=O)(=O)N[C@@H](CCCCN)C(=O)CCl)cc1`: in experiment [1], the fluorescence ratio (interference) is 1 (inactive). The result in experiment [7] was inactive.

`Cc1ncsc1CCCl`: the fluorescence ratio (interference) in experiment [1] was 1 (inactive). For the same compound, the remaining activity in [18] is 110% (inactive). Moreover, the compound was called inactive in [7].

As for `[N-]=[N+]=CC(=O)OC[C@H](N)C(=O)O`, the luciferase signal in experiment [19] was 40 AU (inactive).

For `CN(C)CCc1ccc(O)cc1`, the call in experiment [14], in [15], in [16] and in experiment [5] was inactive.

`O=C(CCCN1CCC(n2c(=O)[nH]c3ccccc32)CC1)c1ccc(F)cc1`: in [20], the fluorescence slope change was 57.5% (active).

For `OC(c1ccccc1)(c1ccccc1)C1CCNCC1`, in experiment [20], the fluorescence slope change is 93.1% (active).

Take `COc1ccc2c(c1OC)CN1CCc3cc4c(cc3C1C2)OCO4` (configuration not stated): the fluorescence slope change in experiment [20] is 24.8% (inactive). For the same compound, the call in [14] and in experiment [5] was inactive. The AC50 in experiment [15] was 14800 nM (active); in [16], 16600 nM (active).

Take `COP(=S)(OC)Oc1ccc(Sc2ccc(OP(=S)(OC)OC)cc2)cc1`: the luciferase signal in experiment [19] was 80 AU (inactive).

Take `COc1ccc2c(c1OC)C(=O)O[C@H]2[C@@H]1c2cc3c(cc2CCN1C)OCO3`: the fluorescence ratio (interference) in experiment [1] is 1 (inactive). The result in [7] was inactive.

With `CN(C)C(=S)SSC(=S)N(C)C`, in experiment [19], the luciferase signal is 64 AU (inactive).

Consider `CN1C[C@H](CNC(=O)OCc2ccccc2)C[C@@H]2c3cccc4c3c(cn4C)C[C@H]21`, for which, in experiment [20], the fluorescence slope change is 18.1% (inactive). In addition, in experiment [1], the fluorescence ratio (interference) is 1 (inactive). Further, the remaining activity in experiment [18] was 86.6% (inactive). The result in [7] was inactive. The luciferase signal in [19] is 40 AU (inactive).

As to `COc1cccc2c1C(=O)c1c(O)c3c(c(O)c1C2=O)C[C@@](O)(C(=O)CO)CC3OC1CC(N2CCOC(OC)C2)C(O)C(C)O1` (some centres not stated), the AC50 was 4.17 nM (active) in [2], 7.42 nM (active) in [3], 23.5 nM (active) in [4] and 14.8 nM (active) in experiment [17]. For the same compound, the IC50 in experiment [6] is 332 nM (active).

As for `COc1ccc2[nH]cc(CCN)c2c1`, the fluorescence ratio (interference) in experiment [1] is 1 (inactive). In addition, the outcome in experiment [7] was inactive.

For the compound `COc1cc2c(cc1OC)[C@@]13CCN4CC5=CCO[C@H]6CC(=O)N2[C@H]1[C@H]6[C@H]5C[C@H]43`, in experiment [19], the luciferase signal is 76 AU (inactive).
